Assay [1] in a line: NCI Yeast Anticancer Drug Screen. Data for the rad50 strain (AID 155).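 Also: 0% = growth of vehicle-only cultures of the same strain.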 As to conditions: S. cerevisiae rad50 strain growth inhibition; at 50.0 µM; hits give high values. The method, boiled down:
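Genetically altered yeast (DNA repair pathway); compound treatment; growth inhibition vs vehicle ctrl.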

A short description of assay [2]: NCI Yeast Anticancer Drug Screen. Data for the mec2-1 strain (AID 157). As to conditions: S. cerevisiae mec2-1 strain, at 50.0 µM, hits give high values. A digest of the protocol:
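mec2-1 yeast strain, carrying an alteration in DNA damage repair or cell cycle control, was exposed to compounds; growth inhibition was measured relative to vehicle-treated controls.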

Assay [3] can be described thus: NCI Yeast Anticancer Drug Screen. Data for the sgs1 mgt1 strain (AID 161).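 Also: 0% = growth of cultures given vehicle only.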 As to conditions: S. cerevisiae sgs1 mgt1 strain, at 50.0 µM, hits give high values. A digest of the protocol: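 Growth of a repair-deficient yeast mutant was monitored after compound treatment and expressed as inhibition relative to vehicle-treated cultures.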
A short description of assay [4]: NCI Yeast Anticancer Drug Screen. Data for the cln2 rad14 strain (AID 165).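 Also: 0% = growth equal to vehicle treated cultures.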 As to conditions: S. cerevisiae cln2 rad14 strain, at 50.0 µM, hits give high values. The method, boiled down:
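Yeast carrying cln2 and rad14 alterations (cell cycle control and DNA damage repair) were exposed to compounds. Growth inhibition was measured against vehicle-treated controls.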

Assay [5] can be described thus: NCI Yeast Anticancer Drug Screen. Data for the bub3 strain (AID 167). As to conditions: S. cerevisiae bub3 mutant strain, at 50.0 µM, hits give high values. A digest of the protocol: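 Yeast carrying a defined mutation is treated with each compound, and growth is compared with that of vehicle-exposed cells to give inhibition.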
Assay [6] is described as follows: NCI Yeast Anticancer Drug Screen. Data for the mlh1 rad18 strain (AID 175). As to conditions: S. cerevisiae mlh1 rad18 strain growth inhibition; at 50.0 µM; hits give high values. The method, boiled down: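 Growth inhibition of the yeast strain was measured after compound exposure and expressed relative to vehicle-treated controls. The strain carries defined defects in DNA damage repair.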

This is part of a sample that, as a whole, favours compounds with a hit. Of some 79,000 tested, about 15% had one in any assay. Values without a mark were called inactive. Calls of active or inactive are those of the source. Rule as the data show it: active = growth inhibition above about 70%; inactive = the rest.

For the compound `O=C(Nc1cc(Cl)c(Cl)cc1Cl)Nc1cc(Cl)ccc1Oc1ccc(Cl)cc1S(=O)(=O)O`, the growth inhibition in assay [1] is 98% (active); in assay [2], 99.3% (active); in assay [3], 99.2% (active); in assay [4] it was 98.5% (active); in assay [5], 98.8% (active); in assay [6], 98.7% (active).

As for `C[N+](C)(C)CC(=O)N/N=C(\C(=O)NC1=C(Cl)C(=O)c2ccccc2C1=O)C(C#N)c1csc(-c2ccc([N+](=O)[O-])cc2)n1` (stereo unspecified), the growth inhibition in assay [1] was 14.8%; in assay [2], 26.6%; in assay [3], -5.8%; in assay [4], 17.6%; in assay [5] it was 33.5%; in assay [6], 19.9%.

For `C=CS(=O)(=O)CCOc1ccc(Cl)cc1Cl`, the growth inhibition was 98.8% (active) in assay [1]; 99.2% (active) in assay [2]; 99.7% (active) in assay [3]; 97.8% (active) in assay [4]; 98.4% (active) in assay [5]; 98.9% (active) in assay [6].

For `CCOc1cc(/C=N/NC(=O)N(c2ccccc2)c2ccccc2)ccc1O`, the growth inhibition in assay [1] is 4.25%; in assay [2], -8.6%; in assay [3] it was 25.6%; in assay [4], 12.8%; in assay [5], 24.6%; in assay [6], 7.35%.

As for `CC(=O)CCCCO`, the growth inhibition in assay [1] was -6.8%; in assay [2], -2.5%; in assay [3], 10.8%; in assay [4] it was -8.55%; in assay [5], 2.8%; in assay [6] it was -18.1%.

`F[B-](F)(F)[NH2+]c1ccc(-c2ccc([NH2+][B-](F)(F)F)c(Cl)c2)cc1Cl`: the growth inhibition in assay [1] is 35.1%; in assay [2] it was 8.15%; in assay [3], 42.3%; in assay [4] it was 38%; in assay [5], 19.9%; in assay [6], 10.7%.

Take `O=C1C=CC(n2cc(F)c(=O)[nH]c2=O)O1` (stereo unspecified): the growth inhibition in assay [1] was 27.1%; in assay [2], 44.2%; in assay [3] it was 44.9%; in assay [4] it was 12.9%; in assay [5], 9.3%; in assay [6], -43.9%.

Take `CCCC(=O)OCC1OC2OC(C)(C)OC2C2OC(C)(C)OC12` (stereo unspecified): the growth inhibition is -4.45% in assay [1]; -2.55% in assay [2]; 10.8% in assay [3]; 8.55% in assay [4]; 15.8% in assay [5]; -6.25% in assay [6].

With `CC1(C)[C@H]2CC[C@@]1(C)C(=O)[C@H]2[N+](=O)[O-]`, the growth inhibition was 4.25% in assay [1]; -20.2% in assay [2]; -1.8% in assay [3]; 7.85% in assay [4]; -9.15% in assay [5]; 8.75% in assay [6].

Take `CCOc1ccc(N(O)C(C)=O)cc1`: the growth inhibition in assay [1] was 1.9%; in assay [2], -10.4%; in assay [3], 3%; in assay [4] it was -43.4%; in assay [5] it was -8.75%; in assay [6], 0%.

On to `Cc1[nH]c(=O)[nH]c(=O)c1C`, for which the growth inhibition is 4.05% in assay [1]; -36.1% in assay [2]; 1.8% in assay [3]; 27.4% in assay [4]; -11.9% in assay [5]; 7.35% in assay [6].

`Cc1c(C)c(C)c(CN2CCC(C)CC2)c(C)c1C`: the growth inhibition in assay [1] is -2.55%; in assay [2] it was 9.85%; in assay [3] it was -14.9%; in assay [4] it was -17.6%; in assay [5], 3.45%; in assay [6], -9.1%.

Regarding `Cc1ccc2c(ccc3ccccc32)n1`, the growth inhibition is 59.8% in assay [1]; 16.8% in assay [2]; 60% in assay [3]; -4.4% in assay [4]; 50.5% in assay [5]; 45.4% in assay [6].

For `Cc1nc(C)c(N2CCN(Cc3ccccc3)CC2)c(=O)[nH]1`, the growth inhibition in assay [1] is 8.65%; in assay [2], 2.5%; in assay [3] it was -45.1%; in assay [4] it was 13%; in assay [5], 17.4%; in assay [6], -52.9%.

Turning to `CCOc1ccccc1NCN1C(=O)c2ccccc2C1=O`, the growth inhibition in assay [1] is -38.9%; in assay [2] it was -35.1%; in assay [3] it was -12.2%; in assay [4] it was -8.65%; in assay [5], -18.3%; in assay [6] it was -20.1%.

Consider `O=C(O)c1c(-c2ccccc2)c(=O)[nH]c2ccccc12`, for which the growth inhibition was -6.8% in assay [1]; 4.05% in assay [2]; -36.8% in assay [3]; 17.1% in assay [4]; 13.2% in assay [5]; 11.1% in assay [6].

With `COc1ccc2oc3cc(NCCN(C)C)ccc3c(=O)c2c1`, the growth inhibition in assay [1] was -4.65%; in assay [2], -21.7%; in assay [3], -25.6%; in assay [4] it was 15.9%; in assay [5], -19.9%; in assay [6], -19.3%.

Consider `NCCCOCCN1CCN(c2ccccc2)CC1`, for which the growth inhibition in assay [1] was -0.75%; in assay [2], -27.2%; in assay [3], 0.75%; in assay [4] it was -39.5%; in assay [5], 2.95%; in assay [6], 7.25%.

With `C#CC(C)(C)CC`, the growth inhibition in assay [1] was 21.4%; in assay [2], -16.4%; in assay [3], 8.35%; in assay [4], 19.8%; in assay [5], -8.1%; in assay [6], 17.4%.

For `O=CNc1ccc(F)c(F)c1`, the growth inhibition in assay [1] is -16.8%; in assay [2] it was -16.4%; in assay [3], -6.95%; in assay [4] it was -5.35%; in assay [5], -7.2%; in assay [6] it was -10.1%.

As to `S=C(N/N=C1\CSCc2ccccc21)Nc1cc(Cl)ccc1Cl`, the growth inhibition is 11.9% in assay [1]; -4.45% in assay [2]; 6.05% in assay [3]; 10.2% in assay [4]; 23.9% in assay [5]; 0.5% in assay [6].

These data come from PubChem BioAssay (NCI).
